Source: PubChem BioAssay AID764 (NMMLSC, 2007)
Among all 190,000 compounds or so, about 220 (0.12%) were called active. Inconclusive results (about 2%) are left out. The sample holds actives, similar compounds and a random draw of the others, so the mix is not that of the screen. Unmarked numbers belong to inactive results.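 How the source made its calls: active means GTP binding at least 20 percentage points away from the 100% baseline, in either direction, so actives lie on both sides; inconclusive means Compound likely fluorescent itself, or too few beads counted; inactive means the rest.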

Molecular target: Ras-related C3 botulinum toxin substrate 1 (Homo sapiens) (UniProt P63000)
Test: activated Rac1 mutant nucleotide binding changes – biochemical, bead-based flow cytometry, multiplex, fluorescent GTP, primary screen (AID 764)
Conditions: GST-Rac1 activated beads, at 10 µM, actives lie on both sides, 100% means binding = to untreated wells

Row | SMILES | percent activity (GTP binding)
1 | CS(=O)(=O)Nc1cccc(-c2cn3ccccc3n2)c1 | 96%
2 | O=C(Nc1ccc(N2CCOCC2)cc1)c1ccc(-c2ccccc2[N+](=O)[O-])o1 | 93%
3 | O=C(Nc1ccc2c(c1)C(=O)OC2)Nc1cccc2ccccc12 | 96%
4 | C/C(=N/N1CCN(Cc2cccc3ccccc23)CC1)c1cccnc1 | 95%
5 | CC1Cc2ccccc2N1S(=O)(=O)c1c(N)n(C)c(=O)n(C)c1=O (configuration not stated) | 102%
6 | COc1ccc(C(=O)/C=C/c2ccc(OC3CSC3)cc2)cc1 | 95%
7 | CC[n+]1c(C)n(-c2ccccc2)c2ccc(NC(C)=O)cc21 | 96%
8 | COc1ccc(C2C(C#N)=C(N)N(c3ncn[nH]3)C3=C2C(=O)CCC3)cc1 (configuration not stated) | 96%
9 | COc1cc(/C=C/C2=CC(C)(C)NC(=S)N2)cc(OC)c1OC | 94%
10 | CCOP(=O)(OCC)C(Nc1ccc([N+](=O)[O-])cc1)c1ccc(Cl)cc1 (configuration not stated) | 92%
11 | Cc1cc(N2CCOCC2)nc2ccc(NC(=S)N3CCN(Cc4ccccc4)CC3)cc12 | 96%
12 | COC(=O)NNC1=CC(=O)CC(C)(C)C1 | 97%
13 | CC(C)Oc1ccccc1C(=O)NC(CO)C(=O)O (configuration not stated) | 96%
14 | O=C(CSc1ccc(-c2ccco2)nn1)NCc1ccc2c(c1)OCO2 | 96%
15 | CCOc1ccc(N2C(=O)Nc3ccccc3C2(O)C(=O)NCc2ccco2)cc1 (configuration not stated) | 99%
16 | COC(=O)C(NS(=O)(=O)c1ccc(F)cc1)c1ccccc1 (configuration not stated) | 96%
17 | COc1ccc(C(=O)COC(=O)c2nn(C)c(=O)c3ccccc23)c(OC)c1 | 92%
18 | O=C(CN1CCN(C/C=C/c2ccccc2)CC1)Nc1ccc(F)cc1F | 93%
19 | O=C(c1ccc2ccccc2n1)N1CCN(c2ccccc2Cl)CC1 | 95%
20 | CC(=O)c1ccc(NC(=S)N(Cc2ccccc2)C(C)C2CC2)cc1 (configuration not stated) | 93%
21 | CCCC(=O)NC(=S)Nc1ccc(CN2CCOCC2)cc1 | 95%
22 | CCn1c(SCC(=O)Nc2nccs2)nnc1-c1ccco1 | 95%
23 | CCC(C)(C)NC(=O)C(c1ccccn1)N(C(=O)c1csnn1)c1ccccc1 (configuration not stated) | 96%
24 | Cc1ccc(NC(=O)C(=O)NCc2ccco2)c(C)c1 | 98%
25 | O=C(O)/C=C/c1cn(Cc2ccccc2)nc1-c1cccs1 | 130% [activator] (active)
26 | C=CCn1c(CNC(=O)c2ccco2)nnc1SCC(=O)c1ccc(OC)cc1 | 97%
27 | O=C(NCCOc1ccccc1F)Nc1ccc(Br)cc1 | 93%
